Experimental data published in PubChem BioAssay AID2113 (National Center for Advancing Translational Sciences (NCATS), 2009).
Inconclusive results are not listed. A number with no mark means an inactive call. The source made the active and inactive calls. The call rests on the fitted dose curve; in most records, active means well fitted curve in either direction with a large enough effect; inconclusive means small, poorly fitted or top-dose-only effect; inactive means no such curve, though single readings can be large or run the other way.

biological target: Lysosomal alpha-glucosidase (Homo sapiens) (UniProt P10253); test: Confirmation of Inhibitors and Activators of Human alpha-Glucosidase From Spleen Homogenate; settings: alpha-glucosidase enzyme activity; series mostly up to 60.5 µM; activity change, both directions: at the top concentration;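 on Potency: fluorescence of 4-methylumbelliferone released from a fluorogenic glucopyranoside substrate at pH 5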; on activity change, both directions: 0% is about no effect
In short: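 Compounds titrated against spleen-homogenate alpha-glucosidase, pH 5.0, 1 mM 4-MU-glucoside substrate, 37 C for 40 min. Fluorescence after pH 10 stop, normalised to no-enzyme and enzyme controls; Hill-equation AC50.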
Potency means the concentration at half of the fitted maximal effect.

Row | Structure (SMILES) | activity change, both directions | Potency
1 | CCOC(=O)C1CCCN(C(=O)CCC(=O)Nc2ccc3nc(N4CCOCC4)cc(C)c3c2)C1 (stereo unspecified) | 25.1% [at 31.5 µM] | –
2 | Cc1ccc(S(=O)(=O)N2CCOCC2)cc1 | -0.104% | –
3 | N#Cc1c(-c2ccc(F)cc2)cc(-c2cccnc2)nc1N | 8.93% | –
4 | CCCN1CNc2c(c(=O)[nH]c(=S)n2CCc2ccc(OC)cc2OC)C1 | – | 15.8 µM (active)
5 | CC1=CC(=C2C=CC(=O)C=C2)C=C(C)N1C | -1.03% [at 31.5 µM] | –
6 | NN=C1c2cc(S(=O)(=O)NCCO)ccc2-c2ccc(S(=O)(=O)NCCO)cc21 | 0.552% | –
7 | Cc1cc(C)c(C(=O)Cn2cnc3cc([N+](=O)[O-])ccc3c2=O)cc1C | 2.64% [at 31.5 µM] | –
8 | O=C(NC(C(=O)c1ccccc1)n1ccc(=O)[nH]c1=O)c1ccccc1 (stereo unspecified) | -4.26% [at 31.5 µM] | –
9 | O=S(=O)(c1ccccc1Br)N1CCOCC1 | 0.791% | –
10 | COc1cc(/C=C/c2ccc3ccccc3n2)cc(OC)c1O | 2.21% | –
11 | Cc1ccc(S(=O)(=O)N2CCN(C(=O)C3COc4ccccc4O3)CC2)cc1C (stereo unspecified) | -17.9% | –
12 | CNC(=S)/N=C(\Nc1ccc(C)cc1)c1ccccc1 | 3.12% [at 31.5 µM] | –
13 | CCC1C(=O)NCCN1Cc1nc(-c2ccc(C)s2)oc1C (stereo unspecified) | 2.96% | –
14 | CN1CCN(S(=O)(=O)c2ccccc2)CC1 | 3.17% | –
15 | NC(=S)NN=C1c2cc(S(=O)(=O)N3CCOCC3)ccc2-c2ccc(S(=O)(=O)N3CCOCC3)cc21 | -40.4% | –
16 | Cc1[nH]n(C(N)=S)c(=O)c1N=Nc1ccc2ccccc2c1 | 1.19% | –
17 | N#Cc1ccc(S(=O)(=O)N2CCOCC2)cc1 | -2.24% | –
18 | COc1ccc2nc3c(cc2c1)Cn1c-3nc2ccccc2c1=O | 15.6% | –

Row | Structure (SMILES) | activity change, both directions | Potency
19 | CNc1ncnc2c1ncn2[C@H]1C[C@H](OP(=O)(O)O)[C@@H](COP(=O)(O)O)O1 | 2.81% [at 286 µM] | –
20 | CC(=O)N1CCN(c2ccc(NS(=O)(=O)c3ccc4c(c3)CC(=O)N4)cc2)CC1 | -25.7% [at 132 µM] | –
21 | Cc1ccc(-c2nc(-c3cc4cc(Cl)ccc4oc3=O)sc2C)cc1 | 5.44% | –
22 | COc1ccc2nc(-c3ccc(N(C)C)cc3)sc2c1 | – | 7.08 µM (active)
23 | Cc1sc(-c2cc3cc(Br)ccc3oc2=O)nc1-c1ccccc1 | 12.3% | –
24 | CCCN1CNc2c(c(=O)[nH]c(=S)n2CCc2ccc(Cl)cc2Cl)C1 | – | 22.4 µM (active)
25 | O=c1oc2ccc(Cl)cc2cc1-c1nc2c(s1)CCCC2 | 15.9% | –
26 | N#CCCN1CCN(S(=O)(=O)c2ccc(S(=O)(=O)N3CCOCC3)cc2)CC1 | -6.93% | –
27 | CCCN1CNc2c(c(=O)[nH]c(=S)n2CCC(C)(C)C)C1 | -6.13% | –
28 | O=S(=O)(c1ccc2nc(-c3ccco3)c(-c3ccco3)nc2c1)N1CCOCC1 | -14.7% | –
29 | CCCN1CNc2c(c(=O)[nH]c(=S)n2CCc2ccc(OC)cc2)C1 | – | 14.1 µM (active)
30 | COc1ccc(/C=C/c2nnc(NC(=O)COc3ccc(Cl)cc3)s2)cc1 | -1.2% | –
31 | O=c1oc2ccc3ccccc3c2cc1-c1nc2c(s1)CCc1ccccc1-2 | 7.81% | –
32 | O=C(NN=C1c2ccccc2-c2ccccc21)c1cccc(S(=O)(=O)N2CCOCC2)c1 | -2.68% | –
33 | CC(=O)c1ccc(N2CCN(S(=O)(=O)c3ccc4c(c3)CC(C)N4C(C)=O)CC2)cc1 (stereo unspecified) | -2.72% | –
34 | CCN(CC)S(=O)(=O)c1ccc2c(c1)C(=NNc1ccccc1)c1cc(S(=O)(=O)N(CC)CC)ccc1-2 | -4.74% | –
35 | CCCN1CNc2c(c(=O)[nH]c(=S)n2CCc2ccc(C)c(C)c2)C1 | – | 20 µM (active)
36 | C[C@@H](NC(=O)c1nc[nH]c1C(=O)N[C@@H](Cc1ccccc1)C(=O)OC(C)(C)C)c1ccccc1 | -2.65% | –
